Most compounds without a hit are left out; they make up all but 1.9% or so of the library.
p47phox inh: p47phox/p22phox peptide binding inhibitors, primary screen, biochemical, uHTS, NADPH oxidase regulatory subunit. Neutrophil cytosol factor 1 (Homo sapiens), P14598. fluorescence polarization, 2 h. inhibition, % at 24.7 µM. hit rate 0.53% among 220,000;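 active means inhibition above about 30%, limit read from the data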;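 further: 0% = p47phox with labelled peptide and 100% = labelled peptide alone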
Target sequence (P14598 whole entry, looked up): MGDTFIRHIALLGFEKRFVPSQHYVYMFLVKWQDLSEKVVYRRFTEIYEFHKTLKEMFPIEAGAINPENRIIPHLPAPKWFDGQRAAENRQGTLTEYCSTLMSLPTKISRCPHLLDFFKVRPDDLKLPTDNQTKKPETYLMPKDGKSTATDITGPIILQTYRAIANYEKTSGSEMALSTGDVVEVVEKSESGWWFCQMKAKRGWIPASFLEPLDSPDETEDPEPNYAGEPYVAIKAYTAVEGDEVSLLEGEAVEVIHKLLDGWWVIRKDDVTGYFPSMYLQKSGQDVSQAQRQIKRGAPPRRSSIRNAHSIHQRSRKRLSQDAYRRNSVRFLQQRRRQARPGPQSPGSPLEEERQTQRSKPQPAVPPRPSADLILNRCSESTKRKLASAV
aDG glyco up: activators of alpha-DG glycosylation, primary screen, uHTS, Pro5-aDG cells, AlphaScreen; AID 624168, 2012; hit rate 0.22% among 360,000; alpha-DG glycosylation AlphaScreen (IIH6); 0% Pro5, 100% B10-LARGE cell signal; activation, % at 10 µM;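 active means activation of at least 8% versus controls, or a plate z-score of at least 8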;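 further: Pro5 are CHO cells carrying HIG-tagged alpha-DG that lacks glycosylation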
EBNA-1 inh: EBNA-1 DNA-binding inhibitors, primary screen, biochemical, fluorescence polarization | inhibition, % at 14.8 µM | hit rate 0.34% among 300,000; in the data active means inhibition above about 28%
NR1D1 modulator: modulators of Rev-erb alpha DNA binding, primary screen, biochemical, FITC-DNA, fluorescence polarization, uHTS; Rev-erbα–FITC-DNA binding, 90 min; activity, % at 10 µM; hit rate 0.79% among 370,000; AID 1259318, 2017;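 active means activity above about 14%, limit read from the data; passing the limit was not always enough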;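 further: 0% = DMSO wells with 35 nM protein and 100% = DMSO wells with 750 nM protein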
PG9 binder: binders of HIV-1 gp120 antibody PG9, primary screen, biochemical, TR-FRET; HIV-1 gp120 / PG9 antibody interaction; AID 624416, 2012; TR-FRET gp120-PG9 antibody binding; hit rate 0.43% among 360,000; inhibition, % at 6.7 µM; in the data active means inhibition above about 8.5%
ZTA counter: ZTA (EBV) inhibition in EBNA-1 counter-screen | hit rate 0.15% among 320,000 | P03206 | AID 2234 | inhibition, % at 11 µM | ZTA-DNA binding, fluorescence polarization; in the data active means inhibition above about 33%
Target sequence (P03206 whole entry, looked up): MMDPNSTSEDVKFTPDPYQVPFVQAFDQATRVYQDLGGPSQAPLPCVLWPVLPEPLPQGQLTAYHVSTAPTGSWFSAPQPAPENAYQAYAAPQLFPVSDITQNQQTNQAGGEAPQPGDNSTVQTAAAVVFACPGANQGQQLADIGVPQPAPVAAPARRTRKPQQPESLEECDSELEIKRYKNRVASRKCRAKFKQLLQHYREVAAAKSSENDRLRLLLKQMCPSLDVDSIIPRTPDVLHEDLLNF
aDG conf: alpha-DG glycosylation enhancers, retest, confirmation, single concentration, Pro5-aDG cells; hit rate 17% among 600; activation, % at 10 µM (by protocol); shares compounds with aDG glyco up; IIH6 AlphaLISA; scaled to LARGE-overexpressing B10 cells as 100%; AID 651671, 2012;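 active means activation of at least 7% in one or more replicates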;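 further: cells exposed to compound for two days before detection; 0% = DMSO-treated Pro5 cells and 100% = DMSO-treated B10-LARGE cells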
* marks the source's active call; other numbers are inactive results; . = no result shown.

SMILES | p47phox inh | aDG glyco up | EBNA-1 inh | NR1D1 modulator | PG9 binder | ZTA counter | aDG conf
COc1ccc(Cl)cc1C(=O)NNC(=O)c1cccc([N+](=O)[O-])c1 | -3 | 3.3* | -6 | 8 | -2 | -12 | 0
CC(=O)c1cc(-c2ccc(Cl)c(C(F)(F)F)c2)c(=O)n2c1CCC2 | . | . | . | 0 | . | . | .
Cc1ccc(F)cc1CNC(=O)c1cc(COc2ccc3ncccc3c2)on1 | 0 | 8.7* | -4 | 5 | -1 | 3 | 3
CN1CCc2c(sc(NC(=O)c3ccc(C(=O)c4ccccc4)cc3)c2C(N)=O)C1 | . | 12* | 5 | 2 | 0 | -7 | 2
CCN1CCc2c(sc(NC(=O)c3ccc(S(=O)(=O)N4CC(C)OC(C)C4)cc3)c2C(N)=O)C1 (stereo not given) | . | 17* | 1 | 1 | -2 | 13 | 3
CN(Cc1nc2ccccc2c(=O)[nH]1)C(=O)c1ccccc1OCc1ccc(Cl)cc1 | . | 0 | . | 4 | -1 | 9 | .
CCCCOc1ccc(C(=O)NCC(=O)NCc2ccccn2)cc1 | . | 7.3* | -3 | -1 | 0 | -21 | 0
COc1ccc2c(c1)CN1CN(Cc3ccc(F)cc3)S(=O)(=O)CC21 (stereo not given) | . | . | . | 3 | . | . | .
COCCCNC(=O)CNC(=O)c1nn(-c2ccc(OC)cc2OC)c(=O)c2ccccc12 | . | 0 | -13 | 2 | -1 | -12 | .
CCOC(=O)c1sc(NC(=O)CC)nc1C | 2 | 0 | -11 | 1 | -2 | -4 | .
CC(C)c1ccc(NC(=O)Cn2c(=O)oc3ccccc32)cc1 | . | 0 | -11 | 1 | -1 | -6 | .
OC[C@@H](O)[C@H](O[C@@H]1O[C@H](CO)[C@H](O)[C@H](O)[C@H]1O)[C@H](O)[C@@H](O)CO | . | . | . | -4 | . | . | .
Cc1cccc(OCC(=O)Nc2cc(S(=O)(=O)N3CCOCC3)ccc2N2CCCC2)c1C | . | 7.4* | 1 | 7 | -1 | -12 | 0
COc1ccccc1CN=Cc1[nH]c2ccc(Br)c(Cl)c2c1O | -10 | 5.8* | -5 | -2 | 3 | 0 | 1
O=C(c1cccs1)C1CCN(c2ncnc3sccc23)CC1 | . | . | . | -3 | . | . | .
Cn1c(SCC(=O)NCCN2CCCCC2)nc2cccnc21 | . | . | . | -2 | . | . | .
Brc1cccc(-c2nc3c4ccccc4ccn3c2CC2CCCCC2)c1 | . | 15* | . | 3 | -1 | . | 5.8*
C=CCN(CC#CC1=CCCCC1)CC1CC1 | . | . | . | 7 | . | . | .
Cc1cccc(C)c1NC(=O)C(c1ccncc1)N1CCN(C)CC1 (stereo not given) | . | 9.8* | . | 3 | 2 | . | 0
CCC(c1nnnn1Cc1cccs1)N1CCN(c2nc3ccccc3s2)CC1 (stereo not given) | -8 | 12* | 0 | 7 | -1 | 11 | 3.4*
Cc1cc(C(=O)Nc2ccc(Cl)cc2)n(-c2ccccc2)n1 | . | 2.7* | -14 | -1 | -2 | -1 | 0
CC(=O)c1cccc(NC(=O)c2cc(=O)[nH]c3ccccc23)c1 | . | 0 | 6 | 5 | -1 | -9 | .
c1csc(-c2nc3c4ccccc4c4ccccc4c3[nH]2)c1 | -25 | 5.5* | 5 | 5 | 2 | 13 | 4
C/C(=N/Nc1nc(C)cc(C)n1)c1ccc(Br)cc1 | . | 2.2* | 9 | 2 | -3 | -1 | 2
O=C(c1cc(Cl)cc(Cl)c1)N1CC[C@H]2[C@H](CCCN2Cc2ccc(F)cc2)C1 | . | . | . | -3 | . | . | .
SMILES | p47phox inh | aDG glyco up | EBNA-1 inh | NR1D1 modulator | PG9 binder | ZTA counter | aDG conf
COc1ccc(CN(CC#Cc2ccccc2)Cc2ccccc2)c(OC)c1 | . | . | . | 1 | . | . | .
C[C@@H]1CN([C@H](C)CO)C(=O)CCCn2nncc2CO[C@@H]1CN(C)C(=O)CCC(F)(F)F | . | 7.3* | . | 0 | -1 | . | 0
Cc1ccc(S(=O)(=O)N[C@H](C(=O)OCC(=O)NC(=O)c2cccn2C)C(C)C)cc1 | . | 3.6* | . | 4 | 0 | . | 1
COc1ccc(CCNC(=O)Cn2ncc3c2-c2cc(C)ccc2OC3)cc1 | . | . | . | -6 | . | . | .
CN(c1c2c(nc3ncnn13)CCCC2)C1CCCCC1 | . | . | . | -6 | . | . | .
O=C(COc1ccc([N+](=O)[O-])cc1)N(Cc1ccccc1)Cc1ccccc1 | 0 | 1 | -1 | 3 | 0 | -6 | .
COc1ccccc1CCNCc1ccc(OC)c(OCc2ccccc2)c1 | -7 | 5.6* | -1 | 1 | -2 | -10 | 2
CN(CC(=O)Nc1cccc(Cl)c1)S(=O)(=O)c1ccc2[nH]c(=O)oc2c1 | . | 5.7* | 14 | -6 | 2 | -5 | -1
O=C(N/N=C/c1ccc(OCC(=O)N2CCOCC2)cc1)c1ccccc1Cl | -8 | 0 | -1 | 0 | -2 | 4 | .
COc1cccc(-c2nc3nc(C)cc(C)n3c2NCc2ccccc2)c1 | . | 5.3* | . | 3 | -2 | . | 1
CCOC(=O)C(=CNc1cc(C)nn1-c1ccc(C)cc1)C(=O)OCC | -7 | 4.7* | 15 | 5 | 2 | 7 | 1
FC(F)(F)c1cccc(Cc2noc(CN3CCC(c4ccncc4)CC3)n2)c1 | 1 | 6.1* | 4 | -3 | 0 | 3 | 2
NC(=S)NN=C(c1ccc(Br)cc1)C1CC1 | . | 5.7* | . | 1 | 0 | . | 1
CC(=O)c1cc(NC(=O)c2cccc(C(F)(F)F)c2)c(=O)oc1C | -8 | -1 | -17 | -6 | 1 | 6 | .
COC(=O)c1ccc2nc(NC(=O)C(C)(C)C)sc2c1 | -1 | 0 | 4 | 6 | 0 | -1 | .
CC(C)CNC(=O)OCc1cn(Cc2ccccc2Cl)nn1 | . | . | . | 0 | . | . | .
Cn1c2ccccc2c(=O)c2c(=O)n(CCCc3ccccc3)cnc21 | . | . | . | -3 | . | . | .
O=C(NC1CCCCN(Cc2ccc(Cl)cc2)C1=O)c1ccc(-c2ccccc2)cc1 (stereo not given) | . | . | . | 1 | . | . | .
COc1cccc(N2CCN(c3ccc([N+](=O)[O-])cn3)CC2)c1 | . | 3.4* | 7 | 4 | 0 | -8 | 0
O=C(CSc1nnc(Cn2nnc3ccccc32)o1)N(Cc1ccc(Cl)cc1)c1ccccc1 | -13 | 6.4* | -2 | -1 | -3 | 12 | 0
CCCCc1ccc(NC(=O)N2CCN(c3cc(C)nc4ccccc34)CC2)c(C)c1 | . | 3.3* | -9 | . | . | 12 | 4
